In all, about 59,000 sequences were measured (the read-out: median about -0.00055, lowest 2% from about -2 on). The full list was thinned out, with the lowest values kept by preference.
Test: Identification of proteins required for the processing of the EWS-FLI1 nascent transcript;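 also: robust z of luciferase light less the median z of siRNAs with the same seed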
Conditions: TC32 Ewing sarcoma NR0B1-luc vs CMV-luc (EWS-FLI1 target promoter against control promoter), 48 h; screened at 20 nM (by protocol)
Procedure, shortened: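 Three siRNAs per gene, each in a separate well at 20 nM, were transfected into TC32 cells bearing either reporter construct. Luminescence was measured two days on, and per-gene comparison relied on seed-corrected Z values.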

Sequence	seed-corrected z-score
UGACUUGGCACAGUAUAUC against FAM83A	-0.413
AAUAUAACGACUAAUGUCC against CTNNBIP1	0.971
UUUGCAGGUAGAAUUAAGG against B3GALT5-AS1	-2.65
UAGGUAAUAAUUCACAAUG against CCL19	-0.226
ACAGAUAUAGGAGAAAGCC against NUMBL	0.00267
UACAAUUACAUCAUCGUCC against GLT8D2	-0.139
AUUCUCGUCAGUGAGCUCC against POLR2C	-0.262
UCUUAUGUUGGUGUUGUUC against SMOC1	0.0653
UGAAUAUCAAGUUAGAUCC against OR5AK2	0.308
UGUUGGAUAAGGUUAGAAC against ZNF34	0.0223
UUAACAUGCAAGAAAUGUC against SPO11	2.19
AGAUCUAUUGUGAACAGCC against FLT3	-0.0495
UAGCUUCUCACAGACUUUC against KCTD8	-2.45
AUCUGGAUCGCUCAGCUCC against TMEM235	0.0464
AAUGGGUCUACCUUGUUGG against PSMC5	-1.78
AACUGAGUUGUAGAGCUGC against IL12RB1	-0.226
UUUGACGAAAUGGGAAUCC against OMD	-0.258
AUCGAUGAUAGCCUGCUCG against ANXA8L1	-2.86
UGAAAAGCGCUGCUUAACC against PRSS45	0.905
UACUGCUAGAUUGAGAUCC against KDM5D	-2.31
UAUAGGUAAGGAUUUCUGC against KRTAP9-2	-0.397
AAUGUUUCCCACAUGGAUG against SMARCB1	-1.85
UUCUGACUGAGAGCUAUGG against BNIP3L	-0.338

Sequence	seed-corrected z-score
UCUCUUCAUACUUAUUAGC against TEX43	-2.3
UCACUGUGCAUUUCUCCAC against GUCD1	0.93
UUGAUCACCACUUCGGAGC against CHRM1	-0.914
UAUCUGUGCAGUUAAGAUG against LOC401220	-0.155
UAUCCUUCAACCAUUCUGG against DYX1C1	0.0057
UUUGGAACUGGUCAUGUGU against RPL29P30	-3.1
UUUGAUUCUACUUCAAAAC against CBX3P2	0.167
AAAGCAGUUGGAACCGUUG against KRTAP24-1	0.448
UGCCUGUAAAGCCGUCUCC against LINC00705	-0.731
CAUGGUCUCAGUCAGCAUG against CBY3	-2.21
UGCUUUUGGAGUGCUAUGG against ANKLE1	-2.74
UCUCUUUCCUCUGCGUGCG against GDF7	-2.92
UACAGUAAUAGUGAGGCAG against GYPB	2.32
AAAGCGACACUUAUCACCC against WRB	0.538
UUAUGUAUCAUACAAAAGU against YPEL4	1.55
UGUGCCUUUCUGACGAUGG against SBK2	0.535
UUCCAGACCAUGAGAUGCC against PIGO	-0.121
UUGAUAUCCAGCACAUUGC against CORO2B	1.69
UUCCUUCCAGCUGUAGGCC against CHRM1	-2.17
UCGAUGUAGAGGAUGCUGA against GDF7	-2.35
UAUUUGACUAGGCGACUUC against NET1	-2.17
UCAUGUACACUGCUAAUUC against SLC30A10	0.696
UCACGGUGCACAAAGUUCU against ZAP70	-0.0104

Sequence	seed-corrected z-score
UUUGCGGUCAGGUUUCACC against MTNR1A	-0.693
UUCAGGUGGACGAACAGCG against ADAMTS8	-0.634
UGCAGUUUGACGGUGCCUC against TMEM204	-0.467
AGUAUAACCAGUGGGAGGC against EWSR1	-5.73
AAAUUUCACAGGUAAUAUG against OR13D1	-0.485
UAGGUCAAGAUAACCAUGC against OR8K1	-13.9
UUUGGGAUCUAUCAAUUUG against HNRNPDL	0.695
AUACGUGAUACUUCCCUCC against MS4A13	-1.19
UAAUCUUCAUACGCAGUGC against HNRNPR	0.713
UCUCGUUUAUCUACAUCUC against AUTS2	0.181
UGAUCUAUGAGUACGUCCG against SBNO1	-0.107
UUGUCAAACAGGACUGAGU against AZIN2	-0.00443
AUAAGCAACACCAUUAUGG against BOLL	1.08
UCCGUUUUUGAGAAACUUG against PNLDC1	-0.423
AUCUUUCGAACUACAAUUG against PSME4	1.14
UUGGUAUUGAUCGUUUAUG against DCUN1D1	1.03
AAUUCUUUUUGUCUGGAUC against PRSS35	0.405
UACAUCUAAUUCACAGUUC against F9	0.676
AUAUUAGCAUUCUUAAUGG against ABCB10	-0.347
UAGGUGUUGAUGAUCUCCC against XAB2	-2.44
UGUACAGAGAGGGCAUGUG against BAIAP2L2	-1.82
UACUCUAUCCGCUGUGCCC against RCC2	-0.853
UCAGGUUCAGCAGGAAGUG against ADAMTS10	-0.537

Sequence	seed-corrected z-score
UGUUGUAGCAGAAUGAGGA against ARC	-3.81
UCGCUGACUCCAGAUAUGC against AP1G2	-0.0794
UAAGUUGCACUUUCCAUUC against ZNF266	-3.46
ACCGUUACAUAUUCUAUCC against SUPT6H	-4.84
UGUAUUAUGACCUUCGCUC against MORC4	-0.441
UAGUGUACUCUAGAGCCCG against PLEKHG4	0.519
AAACAGUCCAUUAACUUCU against RBM38	0.257
UGUGGUACCAGGCUGCUUG against PAQR8	-2.42
AUACUACUUACAACCGGGC against SON	1.15
AAGCUUUUUAUUGGAGUUC against ZNF852	1.01
UAUUAUUAAAGUGAGAUGG against SNCA	0.375
UUGGUUGUCAUGAUCAGUG against PAPD7	0.333
UAUGCAGUCUGGGUAACCC against C10orf11	0.746
UUUGGAGCCGAAAGCAUUG against TBX4	-0.381
UUCUGGAGCAGUUCGACAG against CNPPD1	0.781
AUCCGGUACACCAUGUGGU against CYTH2	-0.326
AUCUGUCCAAGACAUUUGC against CHRNA7	-1.18
AAAGCUUCCCUCAACUUGC against TAS2R9	-0.00509
UAUACACCAAUGUCGGUCC against KDM5A	0.142
UUUUCGUGAUGCUUGGUCC against NDEL1	1.78
UGAUAUAUGAAUUGGAGUC against CDKN3	-0.146
UUAGCUGCAUCCUUGCUGG against CELSR3	-2.13
UGUCGGAUGAGGUCAUUGC against TNS4	-2.96

Sequence	seed-corrected z-score
UUACUUUCUUCAACCAAAG against TRMT6	0.527
UCUUGUCUACUAUCACUGC against PRR13	1.15
UUCGGUAAGACAUCAGUGG against STAG2	0.75
UCAUUUCGCACAGCUUCCU against RARG	0.369
UGCUCAAUCUGAUAGAUGG against TP63	-0.257
UUUGUGAUAGACUUCUUUC against CFAP126	1.14
UUGAGUUUGUCACAGUUUC against SH3BP2	0.349
UACGUGAGCUGUGAUGAGC against IRF4	-0.522
AAAGGUACUUUACCAGAUG against MTX2	0.416
UGUAGCAUGACCGUCUUCC against LINC00239	-0.84
AUAUCAACAAGCCCAAUUC against KCNB2	-0.883
UCAAGUAAACUAGUCGUUU against VKORC1L1	-0.26
UGUACAAGAAGUCAUAAGC against DSE	-0.289
UCAUAGUUUAGUUCUCGAG against BBS9	0.745
UUCGUUACAGAACUGACCG against YEATS2	-0.228
UCGGAGAUCAGGCUAGUGG against TMEM82	-2.03
UACGUUAAAAGGCAGGACA against CDKN2A	-0.998
AAUGCGACGAGACAAGAUG against WASF2	0.812
UAUGUUGGUGCUCAUACUC against MED11	0.678
UUCUGGAGCAGACCUGUCC against DKK4	0.057
UUGGGUUUCGGACCUCUCU against CBX7	0.219
AAAGUUGAACUCCUGAUGG against MYT1L-AS1	0.298
AAACUCAAAAUCCCGUUGC against ZC3H10	0.108

Sequence	seed-corrected z-score
UACUGAACUCCAUCUGACU against C1orf198	1.54
UUCGUGGUCUUGCAGAAGC against LY6D	-0.178
AUCUCUGUAAGAUUGAUUC against ELMOD2	0.0598
ACCGUUUAAACUGAGACCC against FILIP1	1.11
UUGCCGUAUAGGUAGUUUG against NPTX2	-0.552
UGAUGAUCUACACUGAUUC against FAM91A1	-2.35
AAUCUGAGAACAGACCGUG against MXD4	1.77
UUUGCAAUUGAGGUGAGGC against ANP32D	-0.262
UGUAUCCUAAGGUAUCGGC against VWA8	-0.221
UUUCCUCUAGGAAGCAUCU against TRIM17	0.172
AAUGCUAUUACGGUUGAUG against FBXL6	-0.269
AUAGUUCGGAUCACAAUGC against NPSR1	0.18
UUUCCAAUAUUUGAAGGUG against IFNK	-0.532
UAUCUAGUAGUAGUUCACC against CAB39	0.229
UAACCUCCAUCCGAGGUGG against INHA	-0.1
UUCCGGUACAAGAUAUUCC against QRSL1	0.059
UCUCUGUAUGUGACUGUGA against SNRPD3	-2.85
UCCAUCGUCAAUGUUAUCC against HNRNPH3	-5.45

Reference: PubChem BioAssay AID1159506 (National Center for Advancing Translational Sciences (NCATS), 2015)
